# Compounds without any hit were thinned out: in the full panel of roughly 79,000, 15% have a hit. A number with no mark means an inactive call. Calls of active or inactive are those of the source. Rule as the data show it: active = growth inhibition above about 70%; inactive = the rest.
# Tests used:
# [1] = NCI Yeast Anticancer Drug Screen. Data for the mec2-1 strain (AID 157); details: S. cerevisiae mec2-1 strain, active compounds read high
# Method in brief: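 Vehicle-treated cultures served as reference for growth inhibition of compound-exposed mec2-1 yeast.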
# [2] = NCI Yeast Anticancer Drug Screen. Data for the rad14 strain (AID 159);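 also: 0% = growth of vehicle-treated control cultures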; details: S. cerevisiae rad14 strain growth inhibition, active compounds read high
# Method in brief: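 A mutant yeast strain defective in DNA damage repair is treated with compound; inhibition of its growth is scored against untreated, vehicle-exposed cultures.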
# [3] = NCI Yeast Anticancer Drug Screen. Data for the sgs1 mgt1 strain (AID 161);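 also: 0% = growth of cultures given vehicle only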; details: S. cerevisiae sgs1 mgt1 strain, active compounds read high
# Method in brief: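 Inhibition of yeast growth, normalised to vehicle-treated controls, is reported for a strain bearing genetic alterations in DNA damage repair.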
# [4] = NCI Yeast Anticancer Drug Screen. Data for the CLN2oe strain (AID 163);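 also: 0% = growth of vehicle-only control cultures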; details: S. cerevisiae CLN2oe strain, active compounds read high
# Method in brief: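 Inhibition relative to vehicle-treated yeast is reported. Cells: strain with genetic alteration in cell-cycle control, grown with compound.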
# [5] = NCI Yeast Anticancer Drug Screen. Data for the cln2 rad14 strain (AID 165);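 also: 0% = growth equal to vehicle treated cultures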; details: S. cerevisiae cln2 rad14 strain, active compounds read high
# Method in brief: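 Each compound was tested on cln2 rad14 yeast. Inhibition of growth was calculated against vehicle-exposed controls.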
# [6] = NCI Yeast Anticancer Drug Screen. Data for the bub3 strain (AID 167); details: S. cerevisiae bub3 mutant strain, active compounds read high
# Method in brief: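 Steps: expose the mutant yeast strain to compound; grow alongside vehicle-treated cultures; measure growth; express inhibition against the vehicle cultures.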
# [7] = NCI Yeast Anticancer Drug Screen. Data for the wt2 strain (AID 169);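 also: 0% = growth of vehicle-treated yeast cultures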; details: S. cerevisiae wt2 strain growth inhibition, active compounds read high
# Method in brief: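 Inhibition of yeast growth was determined after compound treatment, normalised to controls receiving only vehicle.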
# [8] = NCI Yeast Anticancer Drug Screen. Data for the mlh1 strain (AID 171);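 also: 0% = growth of vehicle-treated control cultures of the same strain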; details: S. cerevisiae mlh1 strain growth inhibition, active compounds read high
# Method in brief: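 Vehicle-normalised growth inhibition of a repair- or checkpoint-altered yeast strain following compound treatment.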
# [9] = NCI Yeast Anticancer Drug Screen. Data for the sgs1 strain (AID 173);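 also: 0% = growth of vehicle-only control cultures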; details: S. cerevisiae sgs1 mutant, active compounds read high
# Method in brief: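 Screen format: yeast with repair or checkpoint alterations, compound exposure, growth read relative to vehicle.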
# [10] = NCI Yeast Anticancer Drug Screen. Data for the mlh1 rad18 strain (AID 175); details: S. cerevisiae mlh1 rad18 strain growth inhibition, active compounds read high
# Method in brief: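 Vehicle-treated cultures served as the reference for growth inhibition in a yeast strain carrying DNA damage repair alterations exposed to each compound.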
# [11] = NCI Yeast Anticancer Drug Screen. Data for the rad18 strain (AID 177); details: S. cerevisiae rad18 mutant growth inhibition, active compounds read high
# Method in brief: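 Test articles were incubated with altered yeast defective in DNA damage repair. Results are given as inhibition of growth versus vehicle.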
# [12] = NCI Yeast Anticancer Drug Screen. Data for the rad52 strain (AID 147);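 also: 0% = growth of vehicle-treated control cultures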; details: S. cerevisiae rad52 mutant growth inhibition, active compounds read high
# Method in brief: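 Vehicle-treated cultures served as the reference for growth inhibition of compound-exposed yeast bearing a DNA repair mutation.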
# [13] = NCI Yeast Anticancer Drug Screen. Data for the wt1 strain (AID 149);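 also: 0% = growth of vehicle-treated wt1 cultures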; details: S. cerevisiae wt1 strain (SPY 50644) growth inhibition, active compounds read high
# Method in brief: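 Compounds are added to wt1 yeast cultures. Growth is then measured. Inhibition is expressed relative to vehicle-treated controls.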
# [14] = NCI Yeast Anticancer Drug Screen. Data for the rad50EPP+ strain (AID 151);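 also: 0% = growth of vehicle-treated control cultures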; details: S. cerevisiae rad50 mutant strain, active compounds read high
# Method in brief: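 In this screen, rad50EPP+ yeast were exposed to compounds. Growth inhibition was scored against vehicle-treated controls.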
# [15] = NCI Yeast Anticancer Drug Screen. Data for the mgt1 strain (AID 153); details: S. cerevisiae mgt1 mutant growth inhibition, active compounds read high
# Method in brief: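 mgt1 strain exposed; growth vs vehicle control recorded as inhibition.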
# [16] = at 5.0 µM (retest, dose inferred, filed as 0.5)
# [17] = at 50.0 µM (retest, dose inferred, filed as 5.0)
smiles,measurement,setting,value
O=c1oc2ccccc2c(O)c1C(c1ccc2ccccc2c1)c1c(O)c2ccccc2oc1=O,growth inhibition,[1]; at 100.0 µM,98% (active)
same,growth inhibition,[2]; at 1.2 µM,12%
same,growth inhibition,[2]; at 3.7 µM,21%
same,growth inhibition,[2]; at 11.0 µM,26%
same,growth inhibition,[2]; at 33.0 µM,66%
same,growth inhibition,[2]; at 100.0 µM,99% (active)
same,growth inhibition,[3]; [16],-24%
same,growth inhibition,[3]; [17],92% (active)
same,growth inhibition,[3]; at 50.0 µM,46.1%
same,growth inhibition,[4]; at 1.2 µM,7%
same,growth inhibition,[4]; at 3.7 µM,21%
same,growth inhibition,[4]; at 11.0 µM,27%
same,growth inhibition,[4]; at 33.0 µM,78% (active)
same,growth inhibition,[4]; at 100.0 µM,97% (active)
same,growth inhibition,[5]; [16],19%
same,growth inhibition,[5]; [17],96% (active)
same,growth inhibition,[5]; at 50.0 µM,40.2%
same,growth inhibition,[6]; at 1.2 µM,8%
same,growth inhibition,[6]; at 3.7 µM,-8%
same,growth inhibition,[6]; [16],10%
same,growth inhibition,[6]; at 11.0 µM,22%
same,growth inhibition,[6]; at 33.0 µM,55%
same,growth inhibition,[6]; [17],93% (active)
same,growth inhibition,[6]; at 50.0 µM,28.4%
same,growth inhibition,[6]; at 100.0 µM,97% (active)
same,growth inhibition,[7]; at 1.2 µM,-25%
same,growth inhibition,[7]; at 3.7 µM,-21%
same,growth inhibition,[7]; at 11.0 µM,38%
same,growth inhibition,[7]; at 33.0 µM,97% (active)
same,growth inhibition,[7]; at 100.0 µM,94% (active)
same,growth inhibition,[8]; at 1.2 µM,-1%
same,growth inhibition,[8]; at 3.7 µM,20%
same,growth inhibition,[8]; at 11.0 µM,33%
same,growth inhibition,[8]; at 33.0 µM,75% (active)
same,growth inhibition,[8]; at 100.0 µM,99% (active)
same,growth inhibition,[9]; at 1.2 µM,27%
same,growth inhibition,[9]; at 3.7 µM,30%
same,growth inhibition,[9]; at 11.0 µM,36%
same,growth inhibition,[9]; at 33.0 µM,73% (active)
same,growth inhibition,[9]; at 100.0 µM,98% (active)
same,growth inhibition,[10]; [16],12%
same,growth inhibition,[10]; [17],40%
same,growth inhibition,[10]; at 50.0 µM,80% (active)
same,growth inhibition,[11]; at 1.2 µM,10%
same,growth inhibition,[11]; at 3.7 µM,7%
same,growth inhibition,[11]; at 11.0 µM,33%
same,growth inhibition,[11]; at 33.0 µM,55%
same,growth inhibition,[11]; at 100.0 µM,98% (active)
CSc1ccccc1[As](C)C,growth inhibition,[12]; at 1.2 µM,1%
same,growth inhibition,[12]; at 3.7 µM,16%
same,growth inhibition,[12]; at 11.0 µM,84% (active)
same,growth inhibition,[12]; at 33.0 µM,99% (active)
same,growth inhibition,[12]; at 100.0 µM,99% (active)
same,growth inhibition,[13]; at 1.2 µM,-1%
same,growth inhibition,[13]; at 3.7 µM,15%
same,growth inhibition,[13]; at 11.0 µM,88% (active)
same,growth inhibition,[13]; at 33.0 µM,99% (active)
same,growth inhibition,[13]; at 100.0 µM,99% (active)
same,growth inhibition,[14]; at 1.2 µM,1%
same,growth inhibition,[14]; at 3.7 µM,11%
same,growth inhibition,[14]; at 11.0 µM,74% (active)
same,growth inhibition,[14]; at 33.0 µM,98% (active)
same,growth inhibition,[14]; at 100.0 µM,99% (active)
same,growth inhibition,[15]; at 1.2 µM,-1%
same,growth inhibition,[15]; at 3.7 µM,16%
same,growth inhibition,[15]; at 11.0 µM,75% (active)
same,growth inhibition,[15]; at 33.0 µM,99% (active)
same,growth inhibition,[15]; at 100.0 µM,99% (active)
same,growth inhibition,[1]; at 1.2 µM,2%
same,growth inhibition,[1]; at 3.7 µM,24%
same,growth inhibition,[1]; [16],90% (active)
same,growth inhibition,[1]; at 11.0 µM,92% (active)
same,growth inhibition,[1]; at 33.0 µM,99% (active)
same,growth inhibition,[1]; [17],99% (active)
same,growth inhibition,[1]; at 50.0 µM,99.5% (active)
same,growth inhibition,[1]; at 100.0 µM,99% (active)
same,growth inhibition,[2]; at 1.2 µM,5%
same,growth inhibition,[2]; at 3.7 µM,26%
same,growth inhibition,[2]; at 11.0 µM,87% (active)
same,growth inhibition,[2]; at 33.0 µM,99% (active)
same,growth inhibition,[2]; at 100.0 µM,100% (active)
same,growth inhibition,[3]; [16],97% (active)
same,growth inhibition,[3]; [17],99% (active)
same,growth inhibition,[3]; at 50.0 µM,99.5% (active)
same,growth inhibition,[4]; at 1.2 µM,-4%
same,growth inhibition,[4]; at 3.7 µM,-1%
same,growth inhibition,[4]; at 11.0 µM,32%
same,growth inhibition,[4]; at 33.0 µM,99% (active)
same,growth inhibition,[4]; at 100.0 µM,98% (active)
same,growth inhibition,[5]; [16],27%
same,growth inhibition,[5]; [17],98% (active)
same,growth inhibition,[5]; at 50.0 µM,98.1% (active)
same,growth inhibition,[6]; at 1.2 µM,-6%
same,growth inhibition,[6]; at 3.7 µM,13%
same,growth inhibition,[6]; [16],1%
same,growth inhibition,[6]; at 11.0 µM,77% (active)
same,growth inhibition,[6]; at 33.0 µM,99% (active)
same,growth inhibition,[6]; [17],50%
same,growth inhibition,[6]; at 50.0 µM,98.8% (active)
same,growth inhibition,[6]; at 100.0 µM,99% (active)
same,growth inhibition,[7]; at 1.2 µM,-1%
same,growth inhibition,[7]; at 3.7 µM,21%
same,growth inhibition,[7]; at 11.0 µM,85% (active)
same,growth inhibition,[7]; at 33.0 µM,99% (active)
same,growth inhibition,[7]; at 100.0 µM,99% (active)
same,growth inhibition,[8]; at 1.2 µM,1%
same,growth inhibition,[8]; at 3.7 µM,20%
same,growth inhibition,[8]; at 11.0 µM,90% (active)
same,growth inhibition,[8]; at 33.0 µM,99% (active)
same,growth inhibition,[8]; at 100.0 µM,100% (active)
same,growth inhibition,[9]; at 1.2 µM,4%
same,growth inhibition,[9]; at 3.7 µM,34%
same,growth inhibition,[9]; at 11.0 µM,95% (active)
same,growth inhibition,[9]; at 33.0 µM,99% (active)
same,growth inhibition,[9]; at 100.0 µM,99% (active)
same,growth inhibition,[10]; [16],97% (active)
same,growth inhibition,[10]; [17],99% (active)
same,growth inhibition,[10]; at 50.0 µM,99.5% (active)
same,growth inhibition,[11]; at 1.2 µM,8%
same,growth inhibition,[11]; at 3.7 µM,43%
same,growth inhibition,[11]; at 11.0 µM,92% (active)
same,growth inhibition,[11]; at 33.0 µM,99% (active)
same,growth inhibition,[11]; at 100.0 µM,99% (active)
